Measurements reported in PubChem BioAssay (Tox21).
Inconclusive results are not listed. Where a call stands in place of a potency, no number is given. Where a structure was tested more than once in an assay, its records may differ in their call. The source made the active and inactive calls. Calls follow the shape of the full dose curve.

Assays:
[1] = target: Acetylcholinesterase (Homo sapiens) (UniProt P22303); experiment: Acetylcholinesterase (AChE) small molecule antagonists: colormetric cell-based qHTS assay (AID 1347395); also: nearly all actives have a fitted effect of over 30% in size; also: potency is read from the fitted curve at half-maximal effect
Acetylcholinesterase (Homo sapiens), sequence (P22303 whole entry, looked up): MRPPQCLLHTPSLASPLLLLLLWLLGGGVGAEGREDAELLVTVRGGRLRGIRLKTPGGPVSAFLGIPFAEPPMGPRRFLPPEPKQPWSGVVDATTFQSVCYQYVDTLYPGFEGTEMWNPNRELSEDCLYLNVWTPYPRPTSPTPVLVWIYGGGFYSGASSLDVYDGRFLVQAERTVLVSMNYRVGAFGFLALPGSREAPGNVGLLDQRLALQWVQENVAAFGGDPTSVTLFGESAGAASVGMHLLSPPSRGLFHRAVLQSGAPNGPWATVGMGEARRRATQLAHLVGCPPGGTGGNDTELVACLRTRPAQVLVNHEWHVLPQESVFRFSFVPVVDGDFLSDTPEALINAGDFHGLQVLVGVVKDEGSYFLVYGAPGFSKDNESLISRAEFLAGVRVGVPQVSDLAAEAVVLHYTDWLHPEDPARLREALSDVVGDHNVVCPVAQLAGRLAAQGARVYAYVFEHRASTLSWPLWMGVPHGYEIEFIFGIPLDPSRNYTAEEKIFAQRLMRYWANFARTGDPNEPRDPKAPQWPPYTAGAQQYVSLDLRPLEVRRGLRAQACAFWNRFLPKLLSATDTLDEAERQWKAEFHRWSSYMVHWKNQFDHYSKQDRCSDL
In short: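 Neuroblastoma line SH-SY5Y supplied the enzyme; cells were preincubated with compound for 30 min at 37 C and 5% CO2. Acetylthiocholine with DTNB was then added for 90 min at 37 C, and thiocholine was measured by colour.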

[2] = target: Acetylcholinesterase (Homo sapiens) (UniProt P22303); experiment: Acetylcholinesterase (AChE) small molecule antagonists: enzyme-based qHTS assay (AID 1347397); details: Potency: AChE enzyme activity inhibition; outcome: AChE enzyme activity inhibition; also: nearly all actives have a fitted effect of over 55% in size; also: potency is read from the fitted curve at half-maximal effect
In short: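 Recombinant human AChE, dispensed at 50 mU/mL, was preincubated with Tox21 10K compounds or DMSO vehicle for 30 min at room temperature. DTNB plus acetylthiocholine was then added, and thiocholine was measured colorimetrically after a further 10 min.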

[3] = target: Acetylcholinesterase (Homo sapiens) (UniProt P22303); experiment: Acetylcholinesterase (AChE) small molecule antagonists: fluorescence cell-based qHTS assay (AID 1347398); details: Potency: AChE activity; outcome: AChE activity; also: nearly all actives have a fitted effect of over 50% in size; also: potency is read from the fitted curve at half-maximal effect
In short: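 Human SH-SY5Y cells were plated overnight at 37 C, exposed to compound for 30 min at 37 C, 5% CO2, then given acetylthiocholine plus Thiolite Green for 40 min at room temperature; thiocholine fluorescence (Ex/Em 490/520 nm) reports endogenous AChE activity.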

[4] = target: Acetylcholinesterase (Homo sapiens) (UniProt P22303); experiment: Acetylcholinesterase (AChE) small molecule antagonists: enzyme-based qHTS assay with human liver microsomes (AID 1347399); details: Potency: qHTS inhibition; outcome: qHTS inhibition; also: nearly all actives have a fitted effect of over 60% in size
In short: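 Recombinant human AChE (50 mU/mL in the enzyme mix) and human liver microsomes (0.25 mg/mL final) were preincubated with compound and NADPH (0.25 mg/mL final) for 30 min at 37 C. Acetylthiocholine/DTNB was then added; thiocholine was read colorimetrically after 10 min at room temperature.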

| SMILES | Potency [1] | Potency [2] | Potency [3] | Potency [4] | outcome [1] | outcome [2] | outcome [3] | outcome [4] |
| --- | --- | --- | --- | --- | --- | --- | --- | --- |
| Cc1cc(C)c(C)c(O)c1 | inactive | inactive | inactive | inactive |  |  |  |  |
| C[N+](C)(C)CCO |  |  |  |  | inactive | inactive | inactive | inactive |
| C=C[C@@H](C)CCC=C(C)C | inactive | inactive | inactive | inactive |  |  |  |  |
| C[C@@H]1C[C@H]2[C@@H]3CCC4=CC(=O)C=C[C@]4(C)[C@@]3(F)[C@@H](O)C[C@]2(C)[C@@]1(O)C(=O)COC(=O)c1ccncc1 | inactive | inactive | inactive | inactive |  |  |  |  |
| CCC=O | inactive | inactive | inactive | inactive |  |  |  |  |
| C[C@@H](Oc1ccc(CNC(=O)c2cccnc2Oc2ccc3c(c2)OCO3)c(F)c1)C(=O)O | inactive | inactive | inactive | inactive |  |  |  |  |
| O=C(OCc1ccccc1)c1ccc(O)cc1 | inactive | inactive | inactive | inactive |  |  |  |  |
| O=c1[nH]cnc2[nH]ncc12 | inactive | inactive | inactive | inactive |  |  |  |  |
| C=CC(=O)OCCOC(=O)C=C | inactive | inactive | inactive | inactive |  |  |  |  |
| NC(=O)N(O)[C@@H]1C=C[C@H](Oc2cccc(Oc3ccc(F)cc3)c2)C1 | inactive | inactive | inactive | inactive |  |  |  |  |
| OC(CCN1CCCCC1)(c1ccccc1)c1ccccc1 | inactive | inactive | inactive | inactive |  |  |  |  |
| CCCCCCCC | inactive | inactive | inactive | inactive |  |  |  |  |
| CCOC(=O)COC(=O)c1ccccc1C(=O)OCC | inactive | inactive | inactive | inactive |  |  |  |  |
| Cc1ccc(N)c(S(=O)(=O)O)c1 | inactive | inactive | inactive | inactive |  |  |  |  |
| CCCCCC[C@@H](O)C/C=C\CCCCCCCC(=O)OCC(O)CO (stereo not given in full) | inactive | inactive | inactive | inactive |  |  |  |  |
| CCO/C([O-])=N/c1c[n+](N2CCOCC2)no1 | inactive | inactive | inactive | inactive |  |  |  |  |
| CCC(C(=O)NC(N)=O)c1ccccc1 (stereo not given) | inactive | inactive | inactive | inactive |  |  |  |  |
| CC(C)(c1ccc(Oc2ccc(N)cc2)cc1)c1ccc(Oc2ccc(N)cc2)cc1 | inactive | inactive | inactive | inactive |  |  |  |  |
| CC1(C)CC(=O)CC(C)(C)N1 | inactive | inactive | inactive | inactive |  |  |  |  |
| COC(=O)/C=C(\C)CCC=C(C)C | inactive | inactive | inactive | inactive |  |  |  |  |

| SMILES | Potency [1] | Potency [2] | Potency [3] | Potency [4] | outcome [1] | outcome [2] | outcome [3] | outcome [4] |
| --- | --- | --- | --- | --- | --- | --- | --- | --- |
| O=C(O)c1ccc(C(=O)O)c(C(=O)O)c1 | inactive | inactive | inactive | inactive |  |  |  |  |
| CC(C)Cc1ccc(CC(=O)O)cc1 | inactive | inactive | inactive | inactive |  |  |  |  |
| Cc1c(Nc2ncccc2C(=O)O)cccc1C(F)(F)F | inactive | inactive | inactive | inactive |  |  |  |  |
| O=C(O)c1ccccc1[N+](=O)[O-] | inactive | inactive | inactive | inactive |  |  |  |  |
| OCCN(CCO)CCN(CCO)CCO | inactive | inactive | inactive | inactive |  |  |  |  |
| CC(=O)c1sc(C)nc1C | inactive | inactive | inactive | inactive |  |  |  |  |
| Cn1cnc([N+](=O)[O-])c1Sc1ncnc2nc[nH]c12 | inactive | inactive | inactive | inactive |  |  |  |  |
| O=C[C@H](O)[C@H](O)[C@H](O)CO | inactive | inactive | inactive | inactive |  |  |  |  |
| Cc1cc2nc(N)sc2cc1C | inactive | inactive | inactive | inactive |  |  |  |  |
| C#C[C@]1(O)CC[C@H]2[C@@H]3[C@H](C)CC4=C(CCC(=O)C4)[C@H]3CC[C@@]21C | inactive | inactive | inactive | inactive |  |  |  |  |
| CCCCCCCCCCl | inactive | inactive | inactive | inactive |  |  |  |  |
| C=Cc1ccc(C)cc1 | inactive | inactive | inactive | inactive |  |  |  |  |
| COc1cc(Cl)ccc1Cl | inactive | inactive | inactive | inactive |  |  |  |  |
| O=C(O)Cc1csc(-c2ccc(Cl)cc2)n1 | inactive | inactive | inactive | inactive |  |  |  |  |
| COC(=O)c1ccccc1C(=O)O | inactive | inactive | inactive | inactive |  |  |  |  |
| CCCCCCCC(=O)OCCCCCC | inactive | inactive | inactive | inactive |  |  |  |  |
| CN1CCN(C2Cc3ccccc3Sc3ccc(Cl)cc32)CC1 (stereo not given) | inactive | inactive | inactive | inactive |  |  |  |  |
| CC1(C)O[C@@H]2C[C@H]3[C@@H]4C[C@H](F)C5=CC(=O)C=C[C@]5(C)[C@H]4[C@@H](O)C[C@]3(C)[C@]2(C(=O)CO)O1 | inactive | inactive | inactive | inactive |  |  |  |  |
| c1ccc2cc3ccccc3cc2c1 | inactive | inactive | inactive | inactive |  |  |  |  |
| CCc1ccccc1 | inactive | inactive | inactive | inactive |  |  |  |  |

| SMILES | Potency [1] | Potency [2] | Potency [3] | Potency [4] | outcome [1] | outcome [2] | outcome [3] | outcome [4] |
| --- | --- | --- | --- | --- | --- | --- | --- | --- |
| Cc1ccc(S(=O)(=O)NC(=O)NC2CCCCCCC2)cc1 | inactive | inactive | inactive | inactive |  |  |  |  |
| CCCCCC(CC)OC(=O)CCCOc1ccc(Cl)cc1Cl (stereo not given) | inactive | inactive | inactive | inactive |  |  |  |  |
| CC(C)C(=O)OCCOc1ccccc1 | inactive | inactive | inactive | inactive |  |  |  |  |
| C=C(C)OC(C)=O | inactive | inactive | 32.7 µM (active) and inactive | inactive |  |  |  |  |
| CCNCCO | inactive | inactive | inactive | inactive |  |  |  |  |
| CC(C)(C#N)Nc1nc(Cl)nc(NC2CC2)n1 | inactive | inactive | inactive | inactive |  |  |  |  |
| CCCCCCCCNC(C)C(O)c1ccc(SC(C)C)cc1 (stereo not given) | inactive | inactive | inactive | inactive |  |  |  |  |
| CCCOCCOCCO | inactive | inactive | inactive | inactive |  |  |  |  |
| CCNC(=O)N1CCN(CCCC(c2ccc(F)cc2)c2ccc(F)cc2)CC1 | inactive | inactive | inactive | inactive |  |  |  |  |
| O=C(OCCOCCO)c1ccccc1Nc1cccc(C(F)(F)F)c1 | inactive | inactive | inactive | inactive |  |  |  |  |
| CCCCCCCCS | inactive | inactive | inactive | inactive |  |  |  |  |
| O=C1OC2(c3ccccc31)c1cc(I)c(O)c(I)c1Oc1c2cc(I)c(O)c1I | 36 µM (active) and inactive | 40.4 µM (active) and inactive | inactive | inactive |  |  |  |  |
| COc1ccccc1O | inactive | inactive | inactive | inactive |  |  |  |  |
| Nc1ccc2cc(S(=O)(=O)O)ccc2c1 | inactive | inactive | inactive | inactive |  |  |  |  |
| CCc1oc2ccccc2c1C(=O)c1cc(I)c(O)c(I)c1 | inactive | inactive | inactive | inactive |  |  |  |  |
| COc1cc(C)cc(O)c1 | inactive | inactive | inactive | inactive |  |  |  |  |
| CCOC(=O)C(F)(F)F | inactive | inactive | inactive | inactive |  |  |  |  |
| CN=C(NC#N)NCCSCc1nc[nH]c1C | inactive | inactive | inactive | inactive |  |  |  |  |
| Cc1cccc(C(C)(C)C)c1O | inactive | inactive | inactive | inactive |  |  |  |  |
| CC(=O)NCCO | inactive | inactive | inactive | inactive |  |  |  |  |
